Assay outcomes: PubChem, National Center for Advancing Translational Sciences (NCATS)
The entries come from a sample that favours hits as a whole.
Pf Dd2 inh – qHTS Primary assay for Inhibitors of Plasmodium falciparum Dd2 growth in vitro. P. falciparum Dd2 growth, SYBR Green, 72 h. Potency, µM (highest dose often 28.9 µM), for inactives: top-dose activity, negative = inhibition, hits mostly inhibitors. 120,000 compounds, 4.3% hits. AID 1347417, 2020; active = well fitted inhibition curve with a large enough effect;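 also: plate controls were DMSO vehicle for no effect and reference drug for full effect; nearly all actives have a fitted effect of over 65% in size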
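Readout: SYBR Green fluorescence, 485 nm excitation, 535 nm emission, after ~16 h lysis at 37C. Before that, Dd2-infected red cells (2.5% hematocrit) grew 72 h with compound, 29 uM top final concentration.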
* = called active by the depositor; ! = not active in a repeat; [ ] = dose if it differs, or a comment. Potency is read from the fitted curve at half-maximal effect.

`CCOc1ccccc1NC(=O)CSc1nc2c(oc3ccccc32)c(=O)n1Cc1ccco1` gave Pf Dd2 inh -28%.
`Cc1ccc(N2CCN(c3nc4ccc(C(=O)c5ccccc5)cc4n4cnnc34)CC2)c(C)c1` gave Pf Dd2 inh 15%.
CSc1cccc(NC(=O)O[C@@H]2CC[C@]3(C)C(CC[C@@H](O)[C@H]3CC(=O)N3CCC[C@H]3CO)[C@]2(C)CO)c1 (some centres not stated) was read as Pf Dd2 inh -18%.
CC(=O)N1CCCN(C(=O)c2cnc3c(c2)N(C(=O)CCc2ccccc2)CCC3)CC1 was read as Pf Dd2 inh inactive.
CC(C)(C)OC(=O)N1CCC(c2c(C(=O)NCc3ccco3)cnn2-c2ccc(F)cc2)CC1 was read as Pf Dd2 inh 7.9µM*.
`COc1cc(=O)n2c(c1C(=O)Nc1ccc3c(c1)OCCO3)CCCC2` gave Pf Dd2 inh inactive.
CCC1CN(C(=O)c2ccc(-c3ccsc3)nc2)CCN1C(C)C (configuration not stated) was read as Pf Dd2 inh inactive.
For COCC(=O)NC1CCC12CCN(C(=O)Cc1cccc(F)c1)CC2 (configuration not stated) the results were Pf Dd2 inh -11%.
For COc1ccccc1-c1cc(-c2ccc(=O)[nH]c2)c2cncn2c1 the results were Pf Dd2 inh 15%[44.1 µM].
For Cc1nn(-c2ccccn2)c(C)c1[C@@H]1C=C[C@@H](NC(=O)NCc2ccccc2)C1 the results were Pf Dd2 inh inactive.
`Cc1ccsc1C(=O)N1CCCC(c2noc(COc3ccccc3F)n2)C1` (configuration not stated) gave Pf Dd2 inh 9%.
`COc1cccc(CN2C[C@@H](COCC3CC3)[C@H](c3ccncc3)C2)n1` gave Pf Dd2 inh 11µM*.
CC(CNC(=O)c1noc(-c2ccc3c(c2)OCO3)n1)c1ccccc1 (configuration not stated) was read as Pf Dd2 inh 23%.
Cc1cnccc1N1CCCN(C(=O)C2CC3(CCNCC3)CN2)CC1 (configuration not stated) was read as Pf Dd2 inh -2%.
Screening CCn1cc(S(=O)(=O)N2CCCC(c3nn[nH]n3)C2)cn1 (configuration not stated) returned Pf Dd2 inh 19%.
For COc1ccc(N2C(=O)CSC23C(=O)N(C)c2ccccc23)cc1Cl (configuration not stated) the results were Pf Dd2 inh 19%.
COc1ccc(CC(=O)N[C@H]2[C@H](O)[C@H](O)C[C@@H]2c2ccc(N3CCOCC3)nc2)cc1 was read as Pf Dd2 inh -29%[44.1 µM].
COc1ccc(NC(=O)c2cc3c(N4CCSCC4)nc(C)cn3n2)cc1F was read as Pf Dd2 inh 28%.
CCOC(=O)C1=C(C)N=C2SC=C(CC(=O)Nc3ccc(OC)cc3)N2C1c1ccccc1F (configuration not stated) was read as Pf Dd2 inh 4.5µM*.
Screening COc1ccccc1CN1C(=O)C(=O)c2cccc(C)c21 returned Pf Dd2 inh 29%.
For COc1cc(F)cc(-c2ccc(COc3ccc4c(cnn4CCC(=O)O)c3)cc2)c1 the results were Pf Dd2 inh -18%[44.1 µM].
CC(C)CNC(=O)c1cc(C2CC2)nc2onc(C3CCCNC3)c12 (configuration not stated) was read as Pf Dd2 inh -23%.
CCC(CC)NC(=O)CCc1nc(C2CCCN2C(=O)NC(C)C)no1 (configuration not stated) was read as Pf Dd2 inh inactive.
CC(C)(C)c1nc(C(=O)NCCc2ccc(Cl)cc2)n2ccncc12 was read as Pf Dd2 inh 2.2µM*.
`COCc1cc(C[C@@H]2C[C@H](NCc3cccnc3)C2(C)C)no1` gave Pf Dd2 inh -9%[44.1 µM].
`CCN(CC)C(=O)c1sc(NC(=O)C(C)Sc2nc(-c3ccccc3)cc(C(F)(F)F)n2)c(C(=O)OC)c1C` (configuration not stated) gave Pf Dd2 inh 0.35µM*.
For CC(C)CN1CC[C@H](c2nc3ccccc3n2C)C1 the results were Pf Dd2 inh inactive.
`CCCNC(=O)C1CCN(c2cc(C)nc3c(-c4ccc(OC)c(OC)c4)c(C)nn23)CC1` gave Pf Dd2 inh inactive.
Screening COc1cccc(NC(=O)c2c(C)nn(-c3cccc(C)c3)c2-n2cccc2)c1 returned Pf Dd2 inh -20%.
`Cc1ccc(CN2C(=O)c3ccccc3Sc3ccc(C(=O)N4CCC5(CC4)OCCO5)cc32)cc1` gave Pf Dd2 inh 8.9µM*.
Cc1cnc(C(=O)N2CCCN(S(=O)(=O)c3ccccc3)CCC(=O)NCC2)cn1 was read as Pf Dd2 inh 19%.
For O=C(C1CCCC1)N1CC2(CCCN(Cc3c[nH]c4ccccc34)C2)Cc2ccccc21 (configuration not stated) the results were Pf Dd2 inh 7.1µM*.
For Cc1ccccc1CNC(=O)c1nnn2c1COC(c1ccc(Cl)cc1)C2 (configuration not stated) the results were Pf Dd2 inh inactive.
For CN1CCC(NC[C@H]2O[C@@H]3C[C@@H](CC(=O)N4CCC(F)(F)C4)O[C@@H]3[C@@H]2O)CC1 the results were Pf Dd2 inh 13%[44.1 µM].
